# According to PubChem BioAssay (NCATS):
# Inconclusive results are not listed. Active and inactive are the calls of the source. Calls come from the whole dose curve; as a rule, active = well fitted curve in the direction sought with a large enough effect in the signal ratio; inconclusive = small, poorly fitted or top-dose-only effect, or effect the other way, or a change in a side signal; inactive = no such curve, though single readings can be large or run the other way; the % refers to the signal ratio.
# Assay: Validation of Assay for Modulators of Lamin A Splicing (AID 1459);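 note: cells exposed to compound for two days before reading; ratio rise marks activators and ratio drop marks inhibitors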
# Settings: Lamin A splicing dual RFP/GFP fluorescence reporter; series mostly up to 9.22 µM
# From the text: Hutchinson-Gilford Progeria Syndrome (HGPS) is a pediatric premature aging disease caused by a spontaneous mutation in the lamin A/C (LMNA) gene. The mutation activates a cryptic splice site in the LMNA pre-mRNA which results in production of a pre-lamin A protein that cannot be processed properly. The mutant protein accumulates in the nucleus and negatively affects numerous cellular functions. Correction of the splicing defect in HGPS patient cells using a targeted oligonucleotide (exo11) leads to reversal of the cellular disease phenotypes. To identify small molecule modulators of aberrant LMNA splicing, a homogenous assay was constructed in HeLa cells that used a GFP containing minigene to report on correction of aberrant splicing in lamin A and a RFP (DsRed2) to report on cell viability, uniformity and nonspecific effects on the assay signal. This assay was adapted to laser-scanning microplate cytometry (Acumen, TTP Labtech) where miniaturization of the assay to a 1,536-well plate format was possible.
# Bowen, W. P.; Wylie, P. G. Application of Laser-Scanning Fluorescence Microplate Cytometry in High Content Screening. Assay Drug Dev Technol 2006;4:209-221.
# Scaffidi P, Misteli T. Reversal of the cellular phenotype in the premature aging disease Hutchinson-Gilford progeria syndrome. Nat. Med. 2005;11:440-445.
# NCGC Assay Protocol Summary:
# Reagents/Controls: Stable clones expressing DsRed2 and lamin A-EGFP were generated by Cell and Molecular Technologies in S3 HeLa cells.
# HeLa cells were prepared for the assay when they were 70-90% confluent. The cells were counted and resuspended in Opti-MEM I (no phenol red; Gibco), 2% FBS, 1% penicillin/ streptomycin (Gibco) at concentration of 120 cells/uL concentration. The suspension was passed through a Falcon basket filter with pore size 40um (Beckton Dickson).
# Control titrations: column […] 1536-well plate contained a sixteen point titration (1:2 dilutions) in duplicate of ancitabine (Sigma: A8598) beginning at 40 uM final concentration. Column 2 contained a sixteen point titration (1:2 dilutions) of cycloheximide beginning at 1.4 mM final concentration. Column 3 contained ancitabine at 40 uM and column 4 contained was the vehicle control (0.5% DMSO final concentration).
# 5 uL of HeLa cells were plated in Aurora LoBase black clear bottom (cyclic-olefin polymer) 1536-well plates at a final density of 600 cells/well. Controls and library compounds were added with a 1536-well pin array using the Kalypsys pin-tool. The plates were then incubated for 48 hrs in a cell-culture incubator (37 °C; 5% CO2, 98% humidity). Following incubation the plates were read on the Acumen Explorer using the 488 nm laser. Data was collected on objects between 10 and 100 um in size. Cell objects were defined by a 15 um width x 10 um depth filter. The ratio of the total object intensity in PMT1 (500-530 nm emission; GFP) over PMT3 (575-640 nm emission; RFP) was calculated for analysis.
# Keywords: NIH Roadmap, MLSCN, MLI, MLSMR, qHTS, NCGC, lamin A, Progeria, RNA splicing.
row,Structure (SMILES),outcome
1,CC1Cc2cc3c(cc2C(c2ccc(N)cc2)=NN1)OCO3 (centres undefined),inactive
2,COC(=O)C(N)CCCN=C(N)N[N+](=O)[O-] (centres undefined),inactive
3,COc1ccc2c(c1O)-c1cccc3c1C(C2)N(C)CC3 (centres undefined),inactive
4,C=CCN1CC[C@@]2(C)c3cc(O)ccc3CC1[C@@H]2C,inactive
5,CCC(CO)NC(=O)[C@@H]1C=C2c3cccc4[nH]cc(c34)C[C@H]2N(C)C1 (some centres undefined),inactive
6,CCCN(CCC)C(=O)Cc1c(-c2ccc(Cl)cc2)nc2c(Cl)cc(Cl)cn12,inactive
7,CCCC[N+]1(C)C2CC(OC(=O)C(CO)c3ccccc3)CC1C1OC12 (centres undefined),inactive
8,COc1cc(C[C@@H](C)N)c(OC)cc1I,inactive
9,COc1cc(C=C(C#N)C#N)cc(O)c1O,inactive
10,CCNC(=O)[C@H]1O[C@@H](n2cnc3c(N)ncnc32)[C@H](O)[C@H]1O,inactive
11,CN1C[C@@H](CS(=O)(=O)N(C)C)C[C@@H]2c3cccc4c3c(cn4C)C[C@H]21,inactive
12,Nc1ncnc2c1ncn2[C@@H]1O[C@H](COP(=O)(O)CP(=O)(O)OP(=O)(O)O)[C@H](O)[C@H]1O,inactive
13,C[C@H]1C2Cc3ccc(O)cc3[C@]1(C)CCN2CC1CC1,inactive
14,CC(C)(O)C1C2OC(=O)C1[C@]1(O)C[C@H]3O[C@]34C(=O)O[C@H]2[C@]14C (some centres undefined) (tested in a mixture with another compound),inactive
15,C[C@H]1OC[C@@H](C[N+](C)(C)C)O1,inactive
16,CC[C@@H](CO)NC(=O)[C@H]1C=C2c3cccc4c3c(cn4C)C[C@H]2N(C)C1,inactive
17,NNCc1cccc(O)c1,inactive

row,Structure (SMILES),outcome
1,COc1ccc2c3c1O[C@H]1C(=O)CC[C@@]4(O)C(C2)N(CC2CC2)CCC314 (some centres undefined),inactive
2,NCC#Cc1ccccc1,inactive
3,CCN(CC)C(=O)N[C@@H]1C[C@@H]2c3cccc4[nH]cc(c34)C[C@H]2N(C)C1,inactive
4,C#CCN(C)C(C)Cc1ccccc1 (centres undefined),inactive
5,CCCCN1C2CCC1CC(OC(c1ccc(F)cc1)c1ccc(F)cc1)C2 (centres undefined),inactive
6,N#CC(=Cc1ccc(O)c(O)c1)C(N)=S,inactive
7,CCN1C[C@]2(C)CC[C@H](O)[C@@]34[C@@H]5C[C@@H]6[C@@H](OC)C[C@@](O)(C5[C@H]6O)[C@@H](C[C@@H]23)[C@@H]14,inactive
8,Oc1ccc2c3c1O[C@H]1[C@@H](O)CC[C@@]4(O)C(C2)N(CC2CCC2)CCC314 (some centres undefined),inactive
9,CCCN(CCC)[C@@H]1CCc2c(F)ccc(O)c2C1,inactive
10,CCCN1CCC[C@@H](c2cccc(C#N)c2)C1,inactive
11,CN1CCC23CCCC[C@H]2C1Cc1ccc(O)cc13 (some centres undefined),inactive
12,NC(Cn1ccc(=O)[nH]c1=O)C(=O)O (centres undefined),inactive
13,C[N+]1(C)C2CC(OC(=O)C(CO)c3ccccc3)CC1C1OC12 (centres undefined),inactive
14,CCCN1CCCC(c2cccc(O)c2)C1 (centres undefined),inactive
15,C[C@]12CC[C@H]3[C@@H](CCC4C[C@H](O)CC[C@@]43C)[C@@H]1CC[C@@H]2O (some centres undefined),inactive
16,CCCN1CCC[C@@H]2Cc3n[nH]cc3C[C@H]21,inactive
17,CC12CCC3C(CCC4=C(O)C(=O)CCC43C)C1CCC2=O (centres undefined),inactive
